Compound activity: PubChem, several laboratories
Shown are actives, neighbours in structure and some others; about 2.4% of the full set was active somewhere.
SENP7 inh = SENP7 protease inhibition. recombinant SENP7, Z-RLRGG-aminoluciferin luminescence, 40 min. inhibition, % at 5 µM. 330,000 tested, 1.5% active. AID 434973;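 active = inhibition above about 50% at the single test dose, limit read from the data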;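 also: plate controls were DMSO with enzyme for no effect and no enzyme buffer wells for full effect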
Target sequence (Q9BQF6 706-1050 limits assumed): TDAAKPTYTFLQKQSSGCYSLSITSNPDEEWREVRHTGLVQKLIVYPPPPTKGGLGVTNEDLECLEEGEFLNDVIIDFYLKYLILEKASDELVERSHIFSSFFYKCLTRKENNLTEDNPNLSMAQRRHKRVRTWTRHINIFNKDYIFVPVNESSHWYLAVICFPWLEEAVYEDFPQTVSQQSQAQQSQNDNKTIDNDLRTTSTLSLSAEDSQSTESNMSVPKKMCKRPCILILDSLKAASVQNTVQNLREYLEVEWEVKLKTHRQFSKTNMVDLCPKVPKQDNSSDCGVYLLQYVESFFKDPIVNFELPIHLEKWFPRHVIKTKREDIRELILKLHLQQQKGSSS
SENP8 block-1 = SENP8 protease inhibition | Q96LD8 | purified SENP8, Z-RLRGG-aminoluciferin cleavage, luminescence | inhibition, % at 10 µM | 330,000 tested, 1.2% active | AID 2540; in the data active = inhibition above about 50%
Platelet DG rel = modulates dense granule release in human platelets. human platelet-rich plasma, SFLLRN dense granule ATP release, luminescence. inhibition, %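 (compounds screened at 7.5 µM in platelet-rich plasma)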. 300,000 tested, 0.22% active;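 active = mean replicate score, as percent of positive control, at or above 50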
SENP6 inh = blocks the human protease SENP6; Q9GZR1; Recombinant SENP6 catalytic domain, aminoluciferin luminescence; inhibition, % at 10 µM; 330,000 tested, 1.8% active; AID 2599;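 active = inhibition above about 50% at the single tested dose, limit read from the data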;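 also: plate controls were DMSO wells with enzyme for no effect and DMSO wells lacking enzyme for full effect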
SENP8 block-2 = inhibitors of human SENP8 protease; Q96LD8; recombinant SENP8, Nedd8 substrate fluorescence; inhibition, % at 20 µM; 360,000 tested, 0.64% active; in the data active = inhibition mostly above about 40%, no sharp cut-off; inactive = mostly below about 27%
SENP8 conf = human SENP8 inhibition, confirmed; Recombinant SENP8, Z-RLRGG-aminoluciferin luminescence, 60 min; inhibition, % at 12.5 µM; AID 488912; 6,200 tested, 40% active; shares compounds with SENP7 inh;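 active = mean inhibition across replicates above about 50%, limit read from the data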
SENP6 conf = confirmation of human SENP6 protease inhibitors; shares compounds with SENP7 inh; recombinant SENP6, Z-RLRGG-aminoluciferin luminescence; inhibition, % at 12.5 µM; 6,200 tested, 58% active
SENP7 confirm = confirmation of human SENP7 protease inhibitors; shares compounds with SENP7 inh; recombinant SENP7, Z-RLRGG-aminoluciferin luminescence, 40 min; inhibition, % at 12.5 µM; 6,200 tested, 69% active
Casp3 SENP sel = inhibits human caspase-3 in SENP selectivity test; shares compounds with SENP7 inh; purified caspase-3, Z-DEVD-aminoluciferin luminescence, 60 min; inhibition, % at 12.5 µM; 6,200 tested, 60% active;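 active = mean inhibition above about 50%, limit read from the data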;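 also: plate controls were enzyme with DMSO for no effect and wells without caspase-3 for full effect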
Target sequence (P42574 28-227 limits assumed): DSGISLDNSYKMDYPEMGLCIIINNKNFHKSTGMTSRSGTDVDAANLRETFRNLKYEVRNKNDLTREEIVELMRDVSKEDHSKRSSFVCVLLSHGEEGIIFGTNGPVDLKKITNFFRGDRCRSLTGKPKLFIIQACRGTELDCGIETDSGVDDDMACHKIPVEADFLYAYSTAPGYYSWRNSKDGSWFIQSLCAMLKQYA
SENP luc ctr = luminescence interference (SENP counter-screen); shares compounds with SENP7 inh; Pre-incubated SENP8/Z-RLRGG-aminoluciferin, luciferase luminescence interference; 6,200 tested, 39% active; inhibition, % at 12.5 µM;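 active = mean inhibition above about 50% when retested at one dose, limit read from the data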;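 also: plate controls were DMSO wells with completed reaction for no effect and substrate without enzyme for full effect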
* marks the source's active call; other numbers are inactive results; i = inactive; . = not tested or not shown.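 The calls were made as follows, unless noted: active = mean inhibition above about 50% in the one-dose retest (limit read from the data); inactive = the rest.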

SMILES	SENP7 inh	SENP8 block-1	Platelet DG rel	SENP6 inh	SENP8 block-2	SENP8 conf	SENP6 conf	SENP7 confirm	Casp3 SENP sel	SENP luc ctr
O=C(N/N=C/c1ccc(Cl)cc1)c1n[nH]c2c1CCCC2	-5	-8	-1	-8	4	.	.	.	.	.
O=C(/C=C/c1cccc(Cl)c1)Nc1ccncc1	-4	-10	2	-2	8	.	.	.	.	.
O=C(Nc1ccc2c(c1)OCCO2)c1cccc(C(=O)Nc2ccc3c(c2)OCCO3)c1	-3	5	5	4	14	.	.	.	.	.
C/C(=N\Nc1ccc(S(=O)(=O)Nc2ccc(Cl)cc2)cc1[N+](=O)[O-])c1ccc(N2CCOCC2)cc1	8	-2	5	-6	31	.	.	.	.	.
COc1ccc(/C=C/C2=NN(C)C(=O)CC2)cc1	83*	69*	43	78*	-2	81*	80*	94*	93*	80*
CCCc1ccc(-c2ccc(/C=C/C(=O)O)cc2)nc1	.	.	-9	.	-84	.	.	.	.	.
O=C(c1ccc(N2CCOCC2)c([N+](=O)[O-])c1)N1CCN(c2ccccc2)CC1	.	.	.	.	18	.	.	.	.	.
O=S(=O)(/N=C(/Nc1ccccc1F)c1ccccc1)c1ccccc1	2	-4	-24	-3	10	.	.	.	.	.
O=C(Cn1nc(CNc2ccc(Br)cc2)[n+]2c1CCCCC2)c1ccc([N+](=O)[O-])cc1	5	-2	5	1	20	.	.	.	.	.
COc1ccc(/C=C/C(=O)NC(=S)N2CCN(c3ccccc3OC)CC2)cc1	-6	3	-3	-6	7	.	.	.	.	.
CCCc1nnc(NC(=O)CC(=O)Nc2ccccc2C(=O)O)s1	38	43	-31	61*	0	65*	61*	84*	87*	60*
COc1ccc(CCNc2nc(C)nc3c2nnn3Cc2ccccc2)cc1OC	2	-11	3	4	12	.	.	.	.	.
O=C(O)c1cccc(NC(=O)c2ccc3c(c2)C(=O)N(C2CCCCC2)C3=O)c1	97*	93*	-2	95*	0	83*	81*	100*	62*	50
CC(=O)Oc1ccc(/C=C/c2nc3ccccc3c(=O)o2)cc1	99*	95*	83*	96*	-134	74*	79*	55*	68*	50
Cc1ccc(NC(=O)COc2cccc(/C=C3\SC(=S)N(CCC(=O)O)C3=O)c2)cc1Cl	-1	47	-2	66*	33	13	42	61*	21	2
CC(=O)/C(N=Nc1ccc(C(=O)O)cc1[N+](=O)[O-])=C(\C)O	59*	51*	2	-5	24	54*	51*	84*	92*	64*
Fc1ccc2nc(Nc3ccccc3)sc2c1	72*	64*	18	47	7	81*	81*	95*	58*	82*
CCOC(=O)c1sc(=NC(=O)c2ccccc2)n(C)c1C	54*	34	8	-30	-192	18	14	15	12	4
CCN1Cc2c(/C=C/c3ccccc3)nc3ccc(OC)cc3c2N(c2cccc(Cl)c2)C1	1	-1	3	13	-282	.	.	.	.	.
COc1cc(O)c(C(=O)O)c(CCc2ccccc2)c1	-9	.	.	.	1	.	.	.	.	.
COC(=O)Cc1ccc(NC(=O)c2ccc(Br)o2)cc1	32	26	12	51*	11	37	31	68*	70*	49
CCOC(=O)c1sc(NC(=O)c2cncc(Br)c2)nc1C	.	.	-1	.	.	.	.	.	.	.
COc1ccc(NC(=O)C2c3ccccc3OCC(=O)N2Cc2ccc3c(c2)OCO3)cc1 (configuration not stated)	.	.	.	.	-2	.	.	.	.	.
CCc1nn2cc(-c3ccccc3)nc2s1	96*	89*	35	94*	30	-1	94*	101*	95*	84*
COc1cccc(C(=O)N=c2sc3c(C)ccc(OC)c3n2C)c1	97*	68*	16	6	-487	11	22	9	13	19
SMILES	SENP7 inh	SENP8 block-1	Platelet DG rel	SENP6 inh	SENP8 block-2	SENP8 conf	SENP6 conf	SENP7 confirm	Casp3 SENP sel	SENP luc ctr
COC(=O)c1ccnc(SCC(=O)c2ccccc2)c1	70*	53*	3	74*	2	60*	55*	82*	74*	64*
COc1ccc([C@H]2CC(=O)C=C(c3cccc(OC)c3OC)C2)cc1OC	9	-3	.	6	16	.	.	.	.	.
COc1ccc(-c2cn(CCO)nc2-c2ccc(OC)cc2)cc1	-5	-12	-11	5	8	.	.	.	.	.
Cc1ccc(-c2nc3ccccc3c(=O)n2O)cc1	-7	-13	6	3	10	.	.	.	.	.
CCOc1cc(C(=O)N(C)CC(=O)Nc2cccc(F)c2)ccc1OCC(=O)N1CCCCC1	-4	9	-5	-4	2	.	.	.	.	.
O=C(NC(=S)Nc1ccc(Cl)cn1)c1cc([N+](=O)[O-])ccc1N1CCOCC1	-7	-5	5	-1	16	.	.	.	.	.
COCCn1c(N)c(C(=O)OCc2ccccc2)c2nc3ccccc3nc21	45	61*	-2	73*	-284	-14	8	8	-6	0
Cc1ccc(C)c(S(=O)(=O)/N=C2\C=C(NS(=O)(=O)c3ccccc3)C(=O)c3ccccc32)c1	11	36	3	55*	73*	2	29	-2	6	1
CC(OC(=O)Cn1[nH]c(=O)c2ccccc2c1=O)C(=O)c1ccccc1 (configuration not stated)	-13	1	15	3	-2	.	.	.	.	.
OCCNC(=S)Nc1ccc2nsnc2c1	32	61*	-16	82*	-12	11	23	18	9	4
CC(C)c1cc(C(N)=O)c(NC(=O)c2cccc(COc3ccc(Cl)cc3)c2)s1	15	39	-6	84*	-224	98*	95*	99*	48	91*
Nc1ccc(-c2nc3cc(N)ccc3o2)cc1	41	17	0	52*	-469	43	34	77*	67*	52*
CCOC(=O)c1c(N)sc(C(N)=O)c1C	-4	-4	-1	-1	10	.	.	.	.	.
COCCn1c(C)cc(C2=NNC(=NC3CC3)SC2)c1C	7	82*	82*	75*	5	95*	96*	101*	98*	68*
Cc1ccc2c(c1)N=C(c1ccc(F)cc1)CO2	97*	95*	.	98*	-156	4	97*	102*	91*	50
O=c1c2sc(-c3ccccc3)cc2nc2n1CCC2	91*	81*	21	93*	10	89*	89*	99*	95*	90*
